In PubChem BioAssay (Tox21) one finds outcome, viability change, negative = cytotoxic and activation data, which are given here for 37 compounds.

Inconclusive results are not listed. Activity calls are given as the source filed them. Calls follow the shape of the full dose curve.

A short description of one assay: qHTS assay to identify small molecule agonists of the AP-1 signaling pathway - cell viability counter screen (AID 1159525). Also: nearly all actives have a fitted effect of over 55% in size. The conditions noted are these: ME-180 AP-1-bla cells viability, ATP luminescence, 5 h; series mostly up to 76.8 µM. The gist of the method: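 Intracellular ATP by Cell Titer Glo luminescence (30 min, RT) in the same ME-180 AP-1-bla wells after the 5 h compound exposure at 37 °C. Normalised to tetra n-octyl ammonium bromide and DMSO controls.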
Regarding `NNc1nnc(NN)c2ccccc12`, the compound was classed as inactive.
Regarding `C=CCCCCCCCCCCCC`, the compound was called inactive.
With `O=C(O)c1ccc(Cl)cc1Cl`, the compound was classed as inactive.
As to `O=C1CC(c2ccc(Cl)cc2)CC(=O)N1`, the outcome was inactive.
Take `Cc1nc2n(c(=O)c1CCN1CCC(c3noc4cc(F)ccc34)CC1)CCC[C@H]2O`: the viability change, negative = cytotoxic was 2.97% [at 15.8 µM] (inactive).
As for `CN(C)C(=O)CNC(=O)Cc1ccccc1`, the outcome was inactive.
Regarding `C=C(C)C(=O)OCC(C)(C)COC(=O)C(=C)C`, the compound was called inactive.
Consider `O=C(O)c1cc(Cl)cc([N+](=O)[O-])c1Cl`, for which the compound was classed as inactive.
Same read-out and setting: the value for `O=S(=O)(O)c1ccc2cc(O)c(S(=O)(=O)O)cc2c1` was “inactive”.
Take `On1nnc2ccccc21`: the outcome was inactive.
Still for that read-out and setting: the value for `CN=C(NC#N)Nc1ccc(C2=NNC(=O)CC2C)cc1` (centres undefined) was “inactive”.
In the case of `CC(=O)Nc1cccc(C)c1`, the compound was classed as inactive.
Same read-out and setting: the entry for `CCc1ccc(C=O)cc1` is “inactive”; for `CC/C=C\CC1=C(C)CCC1=O` it is “inactive”; for `OC[C@H](Cc1cccc(O)c1)[C@H](CO)Cc1cccc(O)c1` it is “inactive”.
The same measure, in the same setting: the value for `COc1ccc(Br)c(C)c1` was “inactive”; that for `Cc1ccc(C=O)cc1C` was “inactive”; that for `CCCC/C=C\CCCCCCCCCC=O` was “inactive”.
On the same count and under the same terms, the entry for `COc1cc2c(cc1OC)[C@@H]1CC(=O)[C@@H](CC(C)C)CN1CC2` is “inactive”.
As to `c1ccc2nccnc2c1`, the outcome was inactive.
Regarding `Cc1ccc2ccc(Cl)cc2n1`, the call was inactive.
Still for that read-out and setting: the entry for `CC(=O)OC(C)OC(=O)C(C)c1ccc(-c2ccccc2)c(F)c1` (centres undefined) is “inactive”; for `CC(C)(C)c1nnc(NS(=O)(=O)c2ccc(N)cc2)s1` it is “inactive”.
Still for that read-out and setting: the entry for `CCn1ccc(NS(=O)(=O)c2ccc(N)cc2)nc1=O` is “inactive”.
For the compound `COc1ccc2c(c1)C(=O)N(CCc1ccc(S(=O)(=O)NC(=O)NC3CCCCC3)cc1)C(=O)C2(C)C`, the call was inactive.
For `Cc1ccc2c(c1)OCC(=O)CO2`, the call was inactive.
The same measure, in the same setting: the value for `Cc1ccc(S(=O)(=O)O)c(C)c1` was “inactive”; that for `Cc1cc2cc3c(C)cc(=O)oc3c(C)c2o1` was “inactive”; that for `COc1nccnc1NS(=O)(=O)c1ccc(N)cc1` was “inactive”.
Same read-out and setting: the entry for `C=C(C)C1CCC(C)(O)CC1` (centres undefined) is “inactive”; for `CC(C)N(c1ccccc1)C(C)C` it is “inactive”; for `CC(C)c1ccc2cc(C(C)C)ccc2c1` it is “inactive”.
The same measure, in the same setting: the entry for `C=C(C)C(=O)OCCOP(=O)(O)OCCOC(=O)C(=C)C` is “inactive”; for `Cc1cc(Cl)c(C)cc1Cl` it is “inactive”.
For `O=C(O)Cc1cn(-c2ccccc2)nc1-c1ccc(Cl)cc1`, the outcome was inactive.
Same read-out and setting: the entry for `COC(=O)CCc1ccc(OCC(O)CNC(C)C)cc1` (centres undefined) is “inactive”; for `COc1ccc(-c2cc(=O)c3c(O)cc(O[C@@H]4O[C@H](CO[C@@H]5O[C@@H](C)[C@H](O)[C@@H](O)[C@H]5O)[C@@H](O)[C@H](O)[C@H]4O)cc3o2)cc1O` it is “inactive”.

The nature of another assay: qHTS assay to identify small molecule agonists of the AP-1 signaling pathway (AID 1159526). Also: % is scaled to controls: 0 for no effect and ±100 for the full control effect. Conditions: ME-180 (cervical carcinoma) AP-1-bla reporter, beta-lactamase FRET ratio, 5 h; series mostly up to 76.8 µM.
Turning to `NNc1nnc(NN)c2ccccc12`, the result was inactive.
Take `C=CCCCCCCCCCCCC`: the outcome was inactive.
Still for that read-out and setting: the entry for `O=C(O)c1ccc(Cl)cc1Cl` is “inactive”; for `O=C1CC(c2ccc(Cl)cc2)CC(=O)N1` it is “inactive”.
Regarding `Cc1nc2n(c(=O)c1CCN1CCC(c3noc4cc(F)ccc34)CC1)CCC[C@H]2O`, the activation was 6.23% [at 15.8 µM] (inactive).
For `CN(C)C(=O)CNC(=O)Cc1ccccc1`, the result was inactive.
Consider `C=C(C)C(=O)OCC(C)(C)COC(=O)C(=C)C`, for which the result was inactive.
As to `O=C(O)c1cc(Cl)cc([N+](=O)[O-])c1Cl`, the result was inactive.
For `O=S(=O)(O)c1ccc2cc(O)c(S(=O)(=O)O)cc2c1`, the outcome was inactive.
In the case of `On1nnc2ccccc21`, the outcome was inactive.
Take `CN=C(NC#N)Nc1ccc(C2=NNC(=O)CC2C)cc1` (centres undefined): the outcome was inactive.
Consider `CC(=O)Nc1cccc(C)c1`, for which the outcome was inactive.
As to `CCc1ccc(C=O)cc1`, the outcome was inactive.
Still for that read-out and setting: the entry for `CC/C=C\CC1=C(C)CCC1=O` is “inactive”; for `OC[C@H](Cc1cccc(O)c1)[C@H](CO)Cc1cccc(O)c1` it is “inactive”; for `COc1ccc(Br)c(C)c1` it is “inactive”.
Still for that read-out and setting: the value for `Cc1ccc(C=O)cc1C` was “inactive”; that for `CCCC/C=C\CCCCCCCCCC=O` was “inactive”; that for `COc1cc2c(cc1OC)[C@@H]1CC(=O)[C@@H](CC(C)C)CN1CC2` was “inactive”.
Same read-out and setting: the entry for `c1ccc2nccnc2c1` is “inactive”.
On to `Cc1ccc2ccc(Cl)cc2n1`, for which the result was inactive.
`CC(=O)OC(C)OC(=O)C(C)c1ccc(-c2ccccc2)c(F)c1` (centres undefined): the result was inactive.
As to `CC(C)(C)c1nnc(NS(=O)(=O)c2ccc(N)cc2)s1`, the outcome was inactive.
With `CCn1ccc(NS(=O)(=O)c2ccc(N)cc2)nc1=O`, the result was inactive.
On the same count and under the same terms, the entry for `COc1ccc2c(c1)C(=O)N(CCc1ccc(S(=O)(=O)NC(=O)NC3CCCCC3)cc1)C(=O)C2(C)C` is “inactive”; for `Cc1ccc2c(c1)OCC(=O)CO2` it is “inactive”; for `Cc1ccc(S(=O)(=O)O)c(C)c1` it is “inactive”.
The same measure, in the same setting: the entry for `Cc1cc2cc3c(C)cc(=O)oc3c(C)c2o1` is “inactive”; for `COc1nccnc1NS(=O)(=O)c1ccc(N)cc1` it is “inactive”.
Regarding `C=C(C)C1CCC(C)(O)CC1` (centres undefined), the outcome was inactive.
Same read-out and setting: the value for `CC(C)N(c1ccccc1)C(C)C` was “inactive”; that for `CC(C)c1ccc2cc(C(C)C)ccc2c1` was “inactive”.
Still for that read-out and setting: the value for `C=C(C)C(=O)OCCOP(=O)(O)OCCOC(=O)C(=C)C` was “inactive”.
As to `Cc1cc(Cl)c(C)cc1Cl`, the outcome was inactive.
For the compound `O=C(O)Cc1cn(-c2ccccc2)nc1-c1ccc(Cl)cc1`, the outcome was inactive.
For the compound `COC(=O)CCc1ccc(OCC(O)CNC(C)C)cc1` (centres undefined), the outcome was inactive.
On the same count and under the same terms, the value for `COc1ccc(-c2cc(=O)c3c(O)cc(O[C@@H]4O[C@H](CO[C@@H]5O[C@@H](C)[C@H](O)[C@@H](O)[C@H]5O)[C@@H](O)[C@H](O)[C@H]4O)cc3o2)cc1O` was “inactive”.
